Among all 6,200 compounds or so, about 2,900 (47%) were called active. The set was probably picked from earlier hits. Some of the results follow. Values without a mark were called inactive. No stated cut-off is given here; in the data, active means inhibition above about 50%; inactive means the rest.
Test: Mycobacterium tuberculosis growth inhibition, primary screen (AID 1259343)
Conditions: inhibition: at 10 µM, stronger effect = higher value; outcome: 10 uM
With `CCCCc1ccc(Nc2nnc(SCC(=O)NC3CCCC3)s2)cc1` the inhibition was 86% (active).
For `CCc1ccc(C(CNC(=O)Cc2ccc(C(F)(F)F)cc2)N(C)C)cc1` (stereo unspecified), the inhibition was 19.9%.
`CCOC(=O)c1ccccc1Nc1nnc(C(C)(C)C)c(=O)[nH]1` gave an inhibition of 32.2%.
With `COc1ccc(CC(N)c2csc(Nc3nncc4ccccc34)n2)cc1` (stereo unspecified) the inhibition was 91.7% (active).
`Cc1ccc(C2CC(c3cccc(F)c3)=NN2C(=O)CN2CCC(Cc3ccccc3)CC2)cc1` (stereo unspecified) gave an inhibition of 42.1%.
With `N#Cc1ccc(NC(=O)Nc2ccccc2Br)c2n[nH]nc12` the inhibition was 64.4% (active).
In the case of `O=C1NC(=S)SC1=Cc1ccc(F)cc1`, the inhibition is reported as 32.6%.
With `N#Cc1c(N=CN2CCCCCC2)sc2c1CCCC2` the inhibition was 99% (active).
For `FC(F)(F)c1nc2n(n1)C(c1ccc(Cl)cc1)C1=C(N2)c2ccccc2SC1` (stereo unspecified), the inhibition was 36.9%.
With `Clc1ccc(OCCOC2OCCOC2OCCOc2ccc(Cl)cc2)cc1` (stereo unspecified) the inhibition was 76.8% (active).
For `c1ccc(-c2cc(NCCCn3ccnc3)n3ncc(-c4ccccc4)c3n2)cc1`, the inhibition was -16.1%.
With `Cc1ccc(-c2cc(C(F)F)nc(S(C)(=O)=O)n2)cc1` the inhibition was 90.4% (active).
With `CCOc1ccc(C(=O)Nc2cc(-c3cccs3)nn2-c2nc(C)cc(=O)[nH]2)cc1` the inhibition was 93.9% (active).
With `COc1ccccc1OCCCN1C(=O)C2(OCCCO2)c2ccccc21` the inhibition was 40.7%.
In the case of `CCOC(C)C(=O)Nc1nc2c(s1)CC(c1ccccc1)CC2` (stereo unspecified), the inhibition is reported as 35.4%.
With `Cc1ccc(CNc2ncnc3[nH]ncc23)o1` the inhibition was 99.6% (active).
For `O=C(O)c1sc2cc(Cl)ccc2c1Cl`, the inhibition was 87.1% (active).
`O=c1[nH]c2ccc(S(=O)(=O)Nc3ccc(Cl)cc3Cl)cc2s1` gave an inhibition of 19%.
In the case of `CC(=O)Oc1ccc(CN2C(=O)C(CCc3ccccc3)ON=C2c2cnccn2)cc1` (stereo unspecified), the inhibition is reported as 41.4%.
In the case of `Cc1nc(N)sc1N=Nc1cccc2ccccc12`, the inhibition is reported as 4.08%.
Work on `CC1(C(=O)Nc2nc(-c3ccccc3Cl)cs2)Cc2ccccc2C(=O)O1` (stereo unspecified) yielded an inhibition of 37.1%.
In the case of `N#CC(O[C@@H]1O[C@H](CO[C@@H]2O[C@H](CO)[C@@H](O)[C@H](O)[C@H]2O)[C@@H](O)[C@H](O)[C@H]1O)c1ccccc1` (stereo partly specified), the inhibition is reported as -0.91%.
With `Cc1sc2nc(CSC3=NCCS3)[nH]c(=O)c2c1C` the inhibition was 49%.
With `O=C(Nc1nc(-c2ccc(Br)cc2)cs1)c1cc(Cl)ccc1[N+](=O)[O-]` the inhibition was 94.8% (active).
Work on `CCCN(C)C(=O)c1ccc2c(c1)C(=O)N(c1ccc(OCC)cc1)C2=O` yielded an inhibition of 21.7%.
With `O=C(c1cnn2ccccc12)N1CCCC(CCc2cccc(C(F)(F)F)c2)C1` (stereo unspecified) the inhibition was 93.1% (active).
In the case of `C=CCN=c1scc(-c2ccccc2)n1N=Cc1ccccn1`, the inhibition is reported as 20.3%.
For `COc1ccc(OCCCOc2ccc(Cl)cc2Cl)cc1`, the inhibition was 27.8%.
`Cc1oc(-n2cccc2)c(C#N)c1C(=O)OCc1cc(=O)n2c(C)csc2n1` showed an inhibition of -7.14%.
For `N#Cc1ccc(CNc2cccc(Br)c2)c(F)c1`, the inhibition was -12.4%.
In the case of `O=c1[nH]n2c(=O)c3ccccc3nc2c2ccccc12`, the inhibition is reported as 86% (active).
For `O=C(NN=Cc1ccncc1)c1cc(-c2ccc(Cl)s2)[nH]n1`, the inhibition was 16.5%.
Work on `CC1Cc2ccccc2N1CCNC(=O)c1cc(Cl)ccc1F` (stereo unspecified) yielded an inhibition of 8.76%.
For `NC(=O)c1csc(CNc2ccc(F)cc2)c1`, the inhibition was 68.7% (active).
In the case of `O=C(O)c1cc(-c2ccc(Cl)c(Cl)c2)ns1`, the inhibition is reported as 90% (active).
With `COc1ccc(-c2cc(N)ccc2OC(F)F)cc1` the inhibition was 34.9%.
With `O=C1C(=Cc2ccc(F)cc2)CSc2ccc(F)cc21` the inhibition was 21.3%.
For `O=C(Nc1ccccc1OCCCc1ccccc1)C1CCOC1` (stereo unspecified), the inhibition was 83% (active).
Compound `CN(Cc1ccc(Br)s1)Cn1ncc2c([nH]c3ccccc32)c1=O` has an inhibition of -13.5%.
In the case of `O=C(NCc1ccccc1)c1ccc(C(F)(F)F)cc1`, the inhibition is reported as 20.5%.
`CC(C)(C)C1CCC(CN2CC(O)C(N3CCCC3)C2)CC1` (stereo unspecified) gave an inhibition of 41.1%.
For `CNC(=O)c1ccc(-c2cccc(-n3cccn3)c2)s1`, the inhibition was 91.2% (active).
Work on `CN(C)c1cc(C(=O)NCc2ccc(Cl)s2)ccn1` yielded an inhibition of -1.2%.
With `CCCNC(=O)C(C)NC(=O)c1ccc(Oc2ccc(F)cc2)cc1` (stereo unspecified) the inhibition was 62.5% (active).
In the case of `Fc1cccc(CNCC2CC(c3ccc(Cl)c(Cl)c3)=NO2)c1` (stereo unspecified), the inhibition is reported as 57.1% (active).
With `CN(Cc1ccc(C#N)cc1)C(=O)CCc1ccc(C(C)(C)C)cc1` the inhibition was 74.3% (active).
For `Cc1nc(-n2nc(-c3cccs3)cc2NC(=O)c2ccccc2F)[nH]c(=O)c1C`, the inhibition was 83.2% (active).
Compound `C=C(C)CN(CC)c1nc(N)c(C#N)c(C(C#N)Cc2ccc(C)cc2)c1C#N` (stereo unspecified) has an inhibition of 21.1%.
With `COC(=O)c1ccc(-c2noc(CN3CCC(C(O)Cc4ccccc4)CC3)n2)cc1` (stereo unspecified) the inhibition was 14.8%.
`N#Cc1ccccc1Cn1nnc(-c2ccccc2)n1` showed an inhibition of -34.2%.
`NC(=O)CSc1nnc(SCc2ccc(Cl)c(Cl)c2)s1` gave an inhibition of 24.1%.
Compound `COc1ccc(S(=O)(=O)N2CC3(C)CC2CC(C)(C)C3)cc1` (stereo unspecified) has an inhibition of 24.4%.
For `Cc1cc(Cc2c(O)nc(N)[nH]c2=O)ccc1OC(C)C`, the inhibition was 36.4%.
With `CNc1cc(C(=O)NS(=O)(=O)c2ccccc2)cc(Cl)n1` the inhibition was 55.1% (active).
For `Cc1nc2cc(NC(=O)C3CCCN(C(=O)OC(C)(C)C)C3)ccc2o1` (stereo unspecified), the inhibition was 82.6% (active).
Compound `N#Cc1cc(C(=O)c2cc(Cl)cc(Cl)c2O)cn(-c2nccs2)c1=O` has an inhibition of 25.4%.
For `O=C1NC(=NC2CCCC2)SC1=Cc1cc2c(cc1Br)OCO2`, the inhibition was 63.1% (active).
With `Fc1ccc(N2CCN(C[C@H]3CN4CC[C@H]3C[C@@H]4CNC(=S)Nc3ccc(-n4cccn4)cc3)CC2)cc1` the inhibition was 95.6% (active).
In the case of `Cc1ccc(NC(=O)c2cc3c(C(F)(F)F)cc(=O)[nH]c3o2)c(Cl)c1`, the inhibition is reported as 101% (active).
In the case of `N#CC(C#N)=C1C=C2C=C(N3CCCCCC3)CCC2CC1` (stereo unspecified), the inhibition is reported as 73.5% (active).
In the case of `COc1cc(OC)c(OC)cc1C=NNc1ccc(F)cc1F`, the inhibition is reported as 84.3% (active).
With `Cc1c(Cc2ccccc2)c(=O)oc2cc(OCC(N)=O)ccc12` the inhibition was 62.1% (active).
In the case of `O=C(NC(=S)NCCc1ccccc1)C1CCCCC1`, the inhibition is reported as 68.9% (active).
In the case of `CCN1CCc2c(sc(NC(=O)c3ccc(OC)c(OC)c3)c2-c2nc3ccccc3s2)C1`, the inhibition is reported as 28.1%.
For `O=C(NCCc1ccc(F)cc1)c1ccc(-c2ccc3c(c2)OCO3)s1`, the inhibition was 66.8% (active).
`O=c1[nH]c2ccc(-c3csc(-c4ccc(F)cc4)n3)cc2o1` showed an inhibition of 39.4%.
`CCN(CC)c1ccc(/C=C2\SC(=S)N(Cc3ccccc3)C2=O)c(O)c1` gave an inhibition of -15.2%.
With `CCOC(=O)c1c(C)[nH]c(C(=O)CSc2ncn[nH]2)c1C` the inhibition was -1.94%.
`Cc1cc(NC(=O)c2ccc(CN3C(=O)CC4(CCCC4)C3=O)cc2)ccc1Cl` showed an inhibition of -6.77%.
For `Fc1cccc(Oc2ccc3c(C4CC4)noc3n2)c1`, the inhibition was 69.2% (active).
For `CCn1c(O)c(C(C)=Nc2ccnn2C2CCCCC2)c(=O)n(CC)c1=S`, the inhibition was 100% (active).
With `NC(Cc1ccccc1)c1csc(Nc2nncc3ccccc23)n1` (stereo unspecified) the inhibition was 89.8% (active).
With `Cn1nnc2c(=O)n(Cc3ccc(C(F)(F)F)cc3)cnc21` the inhibition was 45.7%.
In the case of `Cc1n[nH]c(C)c1N=Nc1ccc(Br)cc1`, the inhibition is reported as 104% (active).
In the case of `Cc1ccc(-c2n[nH]c(=S)n2N=Cc2ccccc2)cc1`, the inhibition is reported as 55.7% (active).
Work on `O=C1c2ccccc2-c2nn(CN3CCN(c4ccccc4)CC3)c3cccc1c23` yielded an inhibition of 31.3%.
Compound `O=C(Nc1nc2c(Br)cccc2s1)Nc1c(F)cccc1F` has an inhibition of 28.4%.
For `COc1cccc(Nc2nc(C(N)C3CCCCC3)cs2)n1` (stereo unspecified), the inhibition was 86.2% (active).
For `O=C(O)CCc1nc2ccccc2oc1=O`, the inhibition was 67.4% (active).
With `c1ccc2c(c1)oc1c(N3CCCCCC3)ncnc12` the inhibition was -12.7%.
`COc1cccc2c1OCCCN(Cc1nc(Cc3ccccc3Cl)no1)C2` gave an inhibition of 14.3%.
For `CCOC(=O)CSc1ncnc2c1nnn2-c1ccc(OC)cc1`, the inhibition was 3.35%.
In the case of `CC(C)(C)C1CCc2c(C(=O)N/N=C\c3ccoc3)csc2C1` (stereo unspecified), the inhibition is reported as 79.8% (active).
In the case of `COc1cccc(Oc2ncc(C(N)=O)cc2Cl)c1`, the inhibition is reported as 68.9% (active).
For `Cc1[nH]n(-c2ccc(Cl)cc2)c(=O)c1C1=C(c2c[nH]c3ccccc23)C(=O)N(Cc2ccc(F)cc2)C1=O`, the inhibition was 61.5% (active).
Work on `N#Cc1sc(-c2cccc(Cl)c2)cc1N` yielded an inhibition of 42.5%.
For `CCC/C=C/c1cccc(C(=O)NCC)c1`, the inhibition was 79.3% (active).
With `CCCCCCCC1C(C#N)=C(N)SC(N)=C1C#N` the inhibition was 93.5% (active).
In the case of `Cc1ccc(O)c(S(=O)(=O)N2CCCc3cc(F)c(F)cc32)c1`, the inhibition is reported as 3.27%.
Compound `Cc1ccc(CNS(=O)(=O)Cc2ccc(F)cc2)cc1F` has an inhibition of 29.8%.
For `Cc1nc(C)c(CN2CCC(C(=O)Nc3ccc(-n4cccn4)cc3)CC2)nc1C`, the inhibition was 83.6% (active).
In the case of `Clc1cc2c(c(CSc3nnc(-c4ccco4)o3)c1)OCOC2`, the inhibition is reported as 86.3% (active).
For `N#CC1(NC(=O)c2ccc(-c3nc(C4CC4)no3)cc2)CCSC1` (stereo unspecified), the inhibition was 80.6% (active).
`Nc1cc(S(=O)(=O)Nc2ccc(Br)cc2)ccc1Cl` gave an inhibition of 30%.
For `Cc1csc(NC(=O)COc2c(C)cc(Cl)cc2C)n1`, the inhibition was 73.9% (active).
`CS(=O)(=O)NCc1ccc(Oc2ccccc2F)c(F)c1` showed an inhibition of 1.57%.
With `Cc1ccc(C(=O)Cn2nnc(-c3ccccc3C)n2)c(C)c1` the inhibition was 90.1% (active).
In the case of `CC1CCc2ccc(F)cc2N1S(=O)(=O)c1ccc(Cl)s1` (stereo unspecified), the inhibition is reported as 30.3%.
In the case of `Cc1cccc(-c2ccc(NC(=O)C3CCN(C(=O)CSc4ccncc4)CC3)cc2)c1`, the inhibition is reported as 74.8% (active).
With `O=C(Nc1ccc(Cl)cc1)c1c(Cl)nsc1Cl` the inhibition was 68.1% (active).
For `Cc1cc(F)ccc1S(=O)(=O)Nc1cc(-c2ccccc2)on1`, the inhibition was 69.6% (active).
In the case of `CCOC(=O)NC(=O)COC(=O)C1(Cc2ccccc2)CCCCC1`, the inhibition is reported as 51.4% (active).
`CN(Cc1nc(COc2ccccc2)no1)CC1(c2ccccc2)CC1(C)C` (stereo unspecified) gave an inhibition of 42.2%.
With `O=C(NC1CCS(=O)(=O)C1)c1ccc(Br)o1` (stereo unspecified) the inhibition was 10.7%.
`CN(C)CC[C@H](c1ccc(Cl)cc1)c1ccccn1` gave an inhibition of 35.8%.
Work on `Oc1ccccc1Oc1ccc(Oc2ccccc2O)cc1` yielded an inhibition of 25.7%.

Reference: PubChem BioAssay AID1259343 (VanderVen Lab, College of Veterinary Medicine, Cornell …, 2017)
